Hit rate of the full screen: of about 1,300 compounds, about 420 (32%) were called active. Roughly 32% stayed inconclusive and do not appear here. The call rests on the fitted dose curve; in most records, active means well fitted inhibition curve with a large enough effect; inconclusive means small, poorly fitted or top-dose-only effect; inactive means no such curve, though single readings can be large or run the other way. The list shows a part of the results. Entries that show only a call come without a potency.
Potency means the concentration at half of the fitted maximal effect.

The assay has as its target C-terminal-binding protein 1 (Homo sapiens) (UniProt Q13363). Briefly: qHTS for Inhibitors of the Phosphatase Activity of Eya2: Carboxyl-terminal binding protein (CtBP) Counterscreen for Cherry-picked Compounds. Further: nearly all actives have a fitted effect of over 65% in size. As to conditions: purified protein-protein binding, AlphaScreen, 3 h; series mostly up to 46.1 µM. The method in brief: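 AlphaScreen using 25 nM GST-E1A with 25 nM CtBP-6xHIS; compounds at 2.5 nM–46 uM final, 2 h at room temperature, then donor/acceptor beads (20 ug/mL) for 1 h in the dark. Signal normalized to E1A peptide inhibitor (maximum inhibition) and DMSO.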
A general note: Quantitative high-throughput screening tests each substance at several concentrations.
On to `CCC(=O)N1N=C(c2ccc(C)o2)CC1c1ccc(N(C)C)cc1` (centres undefined), for which the Potency result is “inactive”.

On to `COc1ccccc1CNC(=O)CCCc1cn(C)c2ccccc12`, for which the Potency entry was “inactive”.

Turning to `O=C(Oc1ccc(=O)n(-c2ccccc2)n1)c1ccc(F)cc1`, the Potency result is “inactive”.

On to `O=C(Oc1cncc(Cl)c1)c1sccc1Cl`, for which the Potency result was “inactive”.

For `O=C(CN1C(=O)c2ccccc2C1=O)Nc1nc(-c2cccc([N+](=O)[O-])c2)cs1`, the Potency result is “inactive”.

With `CN(C)CCCN1c2ccc(O)cc2Sc2ccc(Cl)cc21`, the Potency is 12 µM (active).

On to `NC(=O)c1c(NC(=O)c2cnccn2)sc2c1CCCC2`, for which the Potency is 0.301 µM (active).

In the case of `Brc1ccc(Cn2c(-c3ccc(Br)o3)nc3ccccc32)o1`, the Potency result is “inactive”.

On to `CC(=O)Nc1ccc(OC(=O)c2cc3cc(Br)ccc3oc2=O)cc1`, for which the Potency is 6.75 µM (active).

Take `CCOC(=O)c1c(NC(=O)/C=C/C(=O)O)sc(C)c1-c1ccc(Cl)cc1`: the Potency result was “inactive”.

Regarding `CCOC(=O)Cc1nnc(NC(=O)CSc2nnc3c4ccccc4n(C)c3n2)s1`, the Potency was 15.1 µM (active).

With `COc1ccc(CNC(=O)C2CCN(S(=O)(=O)c3ccc4nc5c(c(C(=O)O)c4c3)CCCC5)CC2)cc1`, the Potency is 12 µM (active).

Consider `Cc1ccccc1NC(=O)CSc1ccc(-c2ccccn2)nn1`, for which the Potency was 3.79 µM (active).

Turning to `Cc1cc(NS(=O)(=O)c2ccc(NC(=O)c3cc4c(=O)n5ccccc5nc4s3)cc2)nc(C)n1`, the Potency is 6.75 µM (active).

`CC(=O)N1CCCc2cc(S(=O)(=O)N3CCCC(C(=O)N4CCN(c5cc(C)ccc5C)CC4)C3)ccc21` (centres undefined): the Potency result is “inactive”.

In the case of `O=C1C=C(Nc2ccccc2)C(=O)c2ccccc21`, the Potency is 4.26 µM (active).

With `O=C(O)c1cccc(Nc2nc(-c3ccccc3)nc3ccccc23)c1`, the Potency was 12 µM (active).

For the compound `CSc1ccc(/C=N/N2CCN(Cc3ccc(C)cc3C)CC2)cc1`, the Potency result was “inactive”.

`Cc1cc(C)cc(COc2ccc3c(C)c(CC(=O)O)c(=O)oc3c2C)c1`: the Potency result is “inactive”.

`CN(C)c1ccc(/C=C2\C(Cl)=Cc3ccccc32)cc1`: the Potency was 6.75 µM (active).

Turning to `CCOc1ccc(NC(=O)COc2ccc3c(c2)CCC3)cc1OC`, the Potency entry was “inactive”.

`CCc1ccc2[nH]c3nc(SCC(=O)NCC4CCCO4)nnc3c2c1` (centres undefined): the Potency was 4.78 µM (active).

Regarding `CN(C)c1ccc(/C=C2\c3ccccc3-c3ccc(N(C)C)cc32)cc1`, the Potency was 5.36 µM (active).

As to `O=c1cc(-c2ccccc2Cl)oc2c(NS(=O)(=O)c3ccccc3OC(F)(F)F)ccc(O)c12`, the Potency result is “inactive”.

As to `O=C(Cc1cccs1)Nc1ccc2c(c1)C(=O)OC2`, the Potency result was “inactive”.

`COc1cc(C)c(/C=C/C(C)=C/C=C/C(C)=C/C(=O)O)c(C)c1C`: the Potency result was “inactive”.

For `CCOc1ccc(NC(=O)C2CC(=O)N(CCc3ccc(OC)c(OC)c3)C2)cc1OCC` (centres undefined), the Potency is 19 µM (active).

Take `CCN(CC)c1ccc(NC(=O)c2ccc3c(c2)c(C)c(C)n3C)cc1`: the Potency was 10.7 µM (active).

As for `Cc1c(CC(=O)NCC(=O)O)c(=O)oc2cc3occ(-c4ccccc4)c3cc12`, the Potency is 13.5 µM (active).

Turning to `Brc1ccc(CSc2ccc3nnc(-c4ccccn4)n3n2)cc1`, the Potency is 13.5 µM (active).

For `CN(C)C(CNC(=O)c1ccc2c(c1)S(=O)(=O)c1ccccc1C2=O)c1ccco1` (centres undefined), the Potency result was “inactive”.

With `O=C(Cc1ccccc1F)Nc1cccc(S(=O)(=O)N2CCCCC2)c1`, the Potency entry was “inactive”.

Turning to `CCOc1ccc(NC(=O)c2sccc2-n2cccc2)cc1`, the Potency entry was “inactive”.

Consider `CC(=O)Oc1cccc2c1C(=O)C1CC=CC(OC(C)=O)C1C2=O` (centres undefined), for which the Potency is 9.53 µM (active).

Regarding `CCn1nc(C(=O)Nc2nc(-c3ccccn3)cs2)c2ccccc2c1=O`, the Potency is 3.79 µM (active).

Consider `O=C(Oc1cccnc1)c1ccc([N+](=O)[O-])cc1Cl`, for which the Potency entry is “inactive”.

`Cc1ccc2c(/C=C/c3ccc(N(C)C)cc3)c(C)cnc2c1`: the Potency is 10.7 µM (active).

As for `CCOc1ccc2[nH]cc(-c3csc(N)n3)c2c1`, the Potency was 12 µM (active).

Regarding `COc1ccc(Nc2nc(C(C)(C)C)nc3c2nnn3Cc2ccccc2Cl)cc1OC`, the Potency entry is “inactive”.

For `CCC(=O)Nc1nc2c(OC)ccc(OC)c2s1`, the Potency entry is “inactive”.

`COc1ccc(C(CCNCc2ccc(N(C)C)cc2)C(C)C)cc1` (centres undefined): the Potency is 12 µM (active).

For `CC(C)[C@H](NC(=O)c1ccccc1)C(=O)NC1CCCCCCC1`, the Potency entry is “inactive”.

`Cc1ccc(S(=O)(=O)NN2C(=O)/C(=C/c3cccc(F)c3)SC2=S)cc1`: the Potency entry was “inactive”.

As for `S=C(Nc1ccc2c(c1)OCCO2)Nc1ccc2c(c1)OCO2`, the Potency entry was “inactive”.

As to `Cc1ccc(NC(=O)CSc2cccc3cccnc23)c(C)c1`, the Potency was 9.53 µM (active).

Take `COc1cccc(C(=O)C2CCCN(CC3=Cc4cc(OC)ccc4OC3)C2)c1` (centres undefined): the Potency is 13.5 µM (active).

As for `Cc1cc(NC(=O)c2cccc(N3C(=O)CCC3=O)c2)no1`, the Potency result was “inactive”.

For the compound `Cc1nn(C)c(Cl)c1CN1CCCC(CO)(Cc2cccc(Cl)c2)C1` (centres undefined), the Potency entry is “inactive”.

With `COc1ccc(C(=O)Nc2nnc(-c3ccccc3)o2)cc1OC`, the Potency was 19 µM (active).

Turning to `CN(C)Cc1ccccc1Sc1cccc2ccccc12`, the Potency entry is “inactive”.

Consider `O=C1C(Nc2cccc(O)c2)=C(N2CCCCC2)C(=O)c2ccccc21`, for which the Potency is 19 µM (active).

For `COc1ccc(C(=O)Nc2nc(-c3ccccn3)cs2)cc1S(=O)(=O)N1CCOCC1`, the Potency is 1.51 µM (active).

On to `CN(C)c1ccc(C(=C2C=CC(=[N+](C)C)C=C2)c2ccc(N(C)C)cc2)cc1`, for which the Potency is 3.79 µM (active).

Turning to `CC1CCCN(S(=O)(=O)c2ccc(C(=O)Nc3nnc(-c4ccco4)o3)cc2)C1` (centres undefined), the Potency entry is “inactive”.

As to `COc1cc(N)c(Cl)cc1C(=O)N[C@H]1CCN(CCCOc2ccc(F)cc2)C[C@H]1OC`, the Potency entry was “inactive”.

Take `CC1=NN(c2ccccc2)C(=O)/C1=C\C=C1/N(C)c2ccccc2C1(C)C`: the Potency is 9.53 µM (active).

`CCn1c2ccccc2c2cc(NC(=O)COC(=O)c3ccc(NC(=O)CC#N)cc3)ccc21`: the Potency entry was “inactive”.

In the case of `CCOc1ccc(Nc2cc3n(c(=O)n2)CCc2cc(OC)c(OC)cc2-3)cc1`, the Potency was 5.36 µM (active).

Take `CCCCC(Sc1ccc2nnc(-c3ccccn3)n2n1)C(=O)O` (centres undefined): the Potency is 13.5 µM (active).

As for `COc1ccc(-c2ccc(SCc3cccnc3)nn2)cc1OC`, the Potency was 13.5 µM (active).

`O=C(CSc1ccc(-c2ccccn2)nn1)Nc1cccc(F)c1`: the Potency result was “inactive”.

On to `O=C(COC(=O)c1cc(S(=O)(=O)N2CCOCC2)ccc1O)Nc1ccc2c(c1)OCO2`, for which the Potency entry was “inactive”.

Turning to `CN(C)c1ccc(C(CNS(=O)(=O)c2ccc(F)c(F)c2)c2c[nH]c3ccccc23)cc1` (centres undefined), the Potency result is “inactive”.

As for `CCOc1cc(/C=C2/NC(=O)NC2=O)cc(Br)c1OCc1ccc(C(=O)O)cc1`, the Potency entry is “inactive”.

In the case of `N#Cc1ccc(CSc2nnc(-c3c[nH]c4ccccc34)n2-c2ccccc2)cc1`, the Potency entry was “inactive”.

As to `Oc1c(C(Nc2nc3ccccc3s2)c2ccco2)ccc2cccnc12` (centres undefined), the Potency was 6.75 µM (active).

With `COc1ccccc1OCC(=O)Nc1ccc(C(=O)Nc2ccccc2C(=O)O)cc1`, the Potency is 16.9 µM (active).

As for `COc1cccc(-c2nnc(SCC(=O)Nc3cc(C)on3)o2)c1`, the Potency is 12 µM (active).

As to `Cc1coc2c(C)c3oc(=O)c(CCC(=O)N4CCC(C(=O)NCCCC(=O)O)(c5ccccc5)CC4)c(C)c3cc12`, the Potency is 15.1 µM (active).

In the case of `CC(=O)c1ccc(OC(=O)/C=C/c2ccccc2)cc1`, the Potency was 0.536 µM (active).

Take `COc1ccc(N2CCN(C(=O)CCC(=O)N3CC(C)Oc4ccc(C)cc43)CC2)cc1` (centres undefined): the Potency entry is “inactive”.

On to `Cc1cc(C(=O)COC(=O)c2cccnc2Cl)c(C)n1-c1c(C)n(C)n(-c2ccccc2)c1=O`, for which the Potency entry was “inactive”.

For the compound `O=C(CSc1ccc(-c2ccccn2)nn1)N1CCCCC1`, the Potency was 7.57 µM (active).

On to `CCN1CCN(c2nn3c(=O)c4ccccc4nc3c3ccccc23)CC1`, for which the Potency is 9.53 µM (active).

Turning to `COc1ccc(OC)c(Nc2nc(-c3sc(N)nc3C)cs2)c1`, the Potency was 8.49 µM (active).

In the case of `CN(Cc1ccccc1F)c1nc(-c2cccnc2)nc2ccccc12`, the Potency result was “inactive”.

With `Cc1cc(C)nc(-n2nc(C)cc2NC(=O)c2cc3ccccc3oc2=O)n1`, the Potency is 4.78 µM (active).

On to `O=C(CNC(=O)c1cccs1)OCC(=O)c1ccc(Cl)cc1`, for which the Potency result is “inactive”.

As for `CCc1nnc2c(N(C)C)nc3ccccc3n12`, the Potency is 12 µM (active).

Consider `O=C(CC(=O)c1c(F)cccc1Cl)c1ccccc1O`, for which the Potency entry was “inactive”.

For `COc1ccc(C(=O)Nc2ccc3nc(C)sc3c2)cc1S(=O)(=O)N1CCOCC1`, the Potency is 21.3 µM (active).

For `CC1CN(C(=O)c2cc(S(=O)(=O)N(C)c3ccc(F)cc3)ccc2Cl)CC(C)O1` (centres undefined), the Potency result is “inactive”.

For the compound `O=C(O)c1ccc(Nc2cnc3ccccc3n2)cc1`, the Potency result is “inactive”.

Turning to `Cc1ccc(-c2n[nH]c(=O)c3ccccc23)cc1S(=O)(=O)Nc1ccccc1`, the Potency result is “inactive”.

For the compound `COc1ccc(N2CCN(C(=O)Cc3ccc(Cl)cc3)CC2)cc1`, the Potency result is “inactive”.

As for `NC(=O)C1CCN(CC(=O)Nc2ccc3c(c2)OCO3)CC1`, the Potency result was “inactive”.

Turning to `O=C(Cn1ccc(=O)[nH]c1=O)Nc1nccs1`, the Potency result was “inactive”.

As to `O=C(/C=C/c1ccccc1)Oc1cccc2cccnc12`, the Potency was 2.39 µM (active).

Take `COc1cc(NC(=O)c2cccs2)c(OC)cc1NC(=O)Nc1ccc(F)cc1`: the Potency entry was “inactive”.

Regarding `COc1ccc(OC)c(/C=C2\SC(=S)N(NS(=O)(=O)c3ccccc3)C2=O)c1`, the Potency result was “inactive”.

Consider `CC1(C)CC(=O)C=C(c2ccc(COC(=O)c3cc(F)cc(F)c3)cc2)C1=O`, for which the Potency result was “inactive”.

Regarding `O=C(/C=C/c1ccco1)Oc1cccc2cccnc12`, the Potency was 4.26 µM (active).

`Brc1ccc(CSc2ccc3nnc(-c4cccnc4)n3n2)cc1`: the Potency entry is “inactive”.

In the case of `C/C=C/c1ccc(OCCSc2nc(C)cc(=O)[nH]2)c(OC)c1`, the Potency is 10.7 µM (active).

Consider `COc1cccc(NC(=O)c2ccc3c(c2)CCN3S(C)(=O)=O)c1`, for which the Potency result is “inactive”.

Turning to `COc1cccc(C=NCC(C)N=Cc2cccc(OC)c2O)c1O` (centres undefined), the Potency was 16.9 µM (active).

For the compound `COC(=O)c1ccccc1NC1=C/C(=N\S(=O)(=O)c2cccs2)c2ccccc2C1=O`, the Potency is 1.69 µM (active).

Regarding `CC1=CC(=O)Nc2ncccc2O1`, the Potency was 15.1 µM (active).

As to `COc1ccc(CCn2c(=N)c(C(=O)NCC3CCCO3)cc3c(=O)n4ccccc4nc32)cc1` (centres undefined), the Potency is 12 µM (active).
